The values that follow come from PubChem BioAssay.

The structures appear in SMILES notation. The list shows a part of the results. Inconclusive results are not listed. Active and inactive are the calls of the source.

The target in test [1] is Solute carrier family 12 member 5 (Homo sapiens) (UniProt Q9H2X9). As to the kind of experiment: KCC2 modulators in sodium-free buffer, confirmation, cell-based, HEK293 KCC2, thallium flux, secondary assay (AID 1713). Conditions: FluoZin2 fluorescence, at 10 µM, stronger effect = higher value.
Another test is described as follows: PubChem AID 1714.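 Further: raw slope of fluorescence over initial fluorescence between 10 and 20 s after thallium.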 Conditions: HEK293-KCC2 + bumetanide/ouabain, thallium flux FluoZin2; at 10 µM; stronger effect = higher value.
Test [2] addresses Solute carrier family 12 member 5 (Homo sapiens) (UniProt Q9H2X9). The test can be described thus: KCC2 modulators without ouabain present, confirmation, cell-based, HEK293 KCC2, thallium flux, FluoZin2, secondary assay 2 (AID 1715;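 active means thallium flux slope more than 3 SD above or below the plate's solvent-only control mean, mostly below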;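 further: raw slope with 0.1% DMSO as baseline and bumetanide as block control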). Conditions: HEK293-KCC2, thallium flux FluoZin2 fluorescence; at 10 µM; actives lie on both sides; F/F0 rise rate, 10–20 s post-thallium.
Test [3] can be described thus: thallium flux modulation in parental HEK cells, confirmation, counter-screen for KCC2 modulator project, cell-based, counterscreen 1 (AID 1716;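 active means thallium flux rate significantly above the same plate's solvent-only control wells, beyond their mean plus 3 SD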). Conditions: HEK293 parental cells, thallium flux FluoZin2, ouabain; at 10 µM; baseline-ratio fluorescence slope, 10–20 s after thallium.
Test [4] deals with Solute carrier family 12 member 5 (Homo sapiens) (UniProt Q9H2X9). The test can be described thus: KCC2 inhibitors and activators, ouabain retest, confirmation, HEK-KCC2 cells (AID 1717;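 active means thallium flux slope beyond 3 SD from same-plate DMSO control mean in most replicates, usually higher, sometimes lower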;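 further: slope of initial-normalized fluorescence between seconds 10 and 20 after thallium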). Conditions: HEK293-KCC2, thallium flux FluoZin2 fluorescence, at 10 µM, bidirectional: low = inhibitor, high = activator.
The nature of test [5]: native HEK Tl+ uptake effects, second counter-screen – HEK cells, counterscreen 2, counter-screen for KCC2 modulator project, confirmation (AID 1718;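 active means thallium flux slope above the same plate's solvent-control mean plus 3 SD in both duplicate wells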;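 further: run without ouabain in cells lacking the KCC2 cotransporter; slope of fluorescence scaled to its starting value between 10 and 20 s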). Conditions: HEK293 parental, thallium flux FluoZin-2 fluorescence slope; at 10 µM. (In general: A counterscreen serves to expose hits that act by an unwanted route or on another target.)
Test [6] is described as follows: inhibitors of TNFa-induced NFkB p65 translocation, primary screen, imaging, HUVEC, MLSMR starter and 10KST1 sets (AID 438;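 active means inhibition above 20% together with a positive visual image hit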;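 further: compound added about 3h40 before a 20 min TNFalpha stimulation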;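 on inhibition: signal is the nuclear over cytoplasmic p65 intensity ratio per well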). Conditions: HUVEC TNFa-induced p65 nuclear translocation; cell count: measured here: nuclei count (cytotoxicity indicator), at 2.08 µM; inhibition: at 2 µM, stronger effect = higher value, 0% TNFa-plus-vehicle, 100% no-TNFa wells.
A short description of test [7]: inhibitors of mutant huntingtin aggregation, primary screen, imaging, exon1htt(103Q)mCFP cells, high-content imaging (AID 483;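 active means visual image review flags a hit and inhibition of aggregation exceeds 20%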;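 further: compound exposure lasted 3 days before fixation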;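 on nuclei count: percent of the per-plate median nuclei count of sample wells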). Conditions: exon1htt(103Q)mCFP cell line, aggregate imaging, at 2 µM; inhibition of aggregation: stronger effect = higher value; nuclei count: measured here: cell count, toxicity.
The nature of test [8]: inhibitors of E-selectin induction by TNFa, primary screen, imaging, HUVEC, immunofluorescence, MLSMR starter and 10KST1 sets (AID 487;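 active means visually confirmed hit in the image check and inhibition above 20%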;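 on inhibition: signal is fraction of cell area covered by stained E-selectin grains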;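 on nuclei count: 100% = median nuclei count of all wells on the same plate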). Conditions: HUVEC TNFalpha-induced E-selectin immunofluorescence imaging, at 2 µM; inhibition: stronger effect = higher value; nuclei count: measured here: cell number, toxicity.
The target of test [9] is Voltage-gated potassium channel subunit beta-2 (Rattus norvegicus) (UniProt P62483). The test can be described thus: KvBeta enzyme negative modulators, primary screen, biochemical, NADPH fluorescence (AID 622;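 active means fluorescence slope higher than the sample average by over 3 SD, cut at about -0.22 in these data, passing the limit was not always enough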;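 further: slope of raw intensity against log time taken from 70 to 1610 s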). Conditions: recombinant KvBeta, 4-cyanobenzaldehyde reduction, at 10 µM, stronger effect = higher value.
For test [10] the target is unchanged. The test can be described thus: KvBeta positive modulators, primary screen, biochemical, NADPH fluorescence (AID 623;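 active means NADPH fluorescence slope more negative than the mean of all samples by about 3 SD, 99.7% confidence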;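 further: fluorescence intensity change per second fitted from 20 to 320 s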). Conditions: Recombinant KvBeta, NADPH fluorescence decrease slope, 10 min; at 10 µM; stronger effect = lower value.
Test [11] addresses Alpha-2C adrenergic receptor (Homo sapiens) (UniProt P18825). As to the kind of experiment: modulators of alpha2C/GIRK thallium flux, primary screen, cell-based, HEK293 alpha2C/GIRK1/2 (AID 624;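 active means fluorescence slope after compound addition differing from the mean of all screened samples at 99.7% confidence, in either direction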;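 further: slope of fluorescence ratio to pre-addition baseline per second over 15 to 24 s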). Conditions: thallium flux BTC fluorescence, at 10 µM, actives lie on both sides.
A short description of test [12]: inhibitors of larval lipid processing in zebrafish, primary screen, whole organism, PED6 fluorescence, gall bladder and intestine (AID 686;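 active means a full or partial loss of lipid-probe fluorescence in the fish gall bladder, intestine or both, judged by eye; inactive means no fluorescence loss, or compound toxic to the fish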;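 further: larvae 5 to 7 days old with five fish per well; signal comes from phospholipase A2 cleavage of quenched PED6 carried via bile; overnight exposure to compound and PED6 before scoring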). Conditions: Zebrafish larvae PED6 lipid processing, fluorescence scoring; screened at 20 µM (by protocol).
A short description of test [13]: inhibitors of Sendai virus-induced IRF3 signaling, primary screen, TLR/RLR signaling modifier project, cell-based, Sendai virus stimulus, luciferase, 10K MLSCN set (AID 602276;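 active means inhibition at or above 50% at 10 µM; inactive means inhibition below 50%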;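 further: firefly luciferase from ISG56 promoter only with Renilla not read in this screen; 0% = Sendai virus plus DMSO and 100% = medium plus DMSO without virus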). Conditions: HEK293 RL24 IRF3 luciferase reporter, at 10 µM, stronger effect = higher value. Background: In a reporter assay the amount or activity of a reporter protein is the signal.
Test [14] in a line: inhibitors of poly I:C-induced TLR3 signaling, primary screen, cell-based, poly I:C stimulus, luciferase, 10K MLSCN set (AID 602277;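 active means inhibition of the reporter signal at or above 50%; inactive means inhibition below 50%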). Conditions: HEK293-TLR3 RL24 IRF3 luciferase reporter, at 10 µM, stronger effect = higher value.
The nature of test [15]: DUSP6 inhibitors restoring Erk phosphorylation by chemical complementation, primary imaging in DUSP6-transfected HeLa (AID 609;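 active means compounds giving at least 50% inhibition in the cell-based MKP-3 phosphatase rescue imaging test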;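 on inhibition: phospho-Erk level distribution per well compared with pooled transfected vehicle control wells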). Conditions: HeLa MKP-3 transfected, phospho-Erk imaging KS statistic, at 10 µM, cells stimulated with TPA for 15 min.
The target of test [16] is Dual specificity protein phosphatase 6 (Homo sapiens) (UniProt Q16828). The test is described as above. Conditions: HeLa MKP-3 transfected, phospho-Erk imaging KS statistic; at 10 µM; stronger effect = higher value; cells stimulated with TPA for 15 min.
Test [17] can be described thus: inhibitors of Chlamydomonas gravitaxis, primary screen, whole organism, Chlamydomonas reinhardtii, WT vs cilia-less mutant, absorbance, 96-well (AID 463189;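 active means inhibition at or above 50% relative to wild type and mutant plate controls; inactive means inhibition below 50%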;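 further: 0% = wild type cc124 cells in DMSO and 100% = ciliumless bld1 mutant cells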). Conditions: OD600 absorbance, 2 days, at 10 µM, stronger effect = higher value.

Sequence of Solute carrier family 12 member 5 (Homo sapiens) (Q9H2X9 whole entry, looked up): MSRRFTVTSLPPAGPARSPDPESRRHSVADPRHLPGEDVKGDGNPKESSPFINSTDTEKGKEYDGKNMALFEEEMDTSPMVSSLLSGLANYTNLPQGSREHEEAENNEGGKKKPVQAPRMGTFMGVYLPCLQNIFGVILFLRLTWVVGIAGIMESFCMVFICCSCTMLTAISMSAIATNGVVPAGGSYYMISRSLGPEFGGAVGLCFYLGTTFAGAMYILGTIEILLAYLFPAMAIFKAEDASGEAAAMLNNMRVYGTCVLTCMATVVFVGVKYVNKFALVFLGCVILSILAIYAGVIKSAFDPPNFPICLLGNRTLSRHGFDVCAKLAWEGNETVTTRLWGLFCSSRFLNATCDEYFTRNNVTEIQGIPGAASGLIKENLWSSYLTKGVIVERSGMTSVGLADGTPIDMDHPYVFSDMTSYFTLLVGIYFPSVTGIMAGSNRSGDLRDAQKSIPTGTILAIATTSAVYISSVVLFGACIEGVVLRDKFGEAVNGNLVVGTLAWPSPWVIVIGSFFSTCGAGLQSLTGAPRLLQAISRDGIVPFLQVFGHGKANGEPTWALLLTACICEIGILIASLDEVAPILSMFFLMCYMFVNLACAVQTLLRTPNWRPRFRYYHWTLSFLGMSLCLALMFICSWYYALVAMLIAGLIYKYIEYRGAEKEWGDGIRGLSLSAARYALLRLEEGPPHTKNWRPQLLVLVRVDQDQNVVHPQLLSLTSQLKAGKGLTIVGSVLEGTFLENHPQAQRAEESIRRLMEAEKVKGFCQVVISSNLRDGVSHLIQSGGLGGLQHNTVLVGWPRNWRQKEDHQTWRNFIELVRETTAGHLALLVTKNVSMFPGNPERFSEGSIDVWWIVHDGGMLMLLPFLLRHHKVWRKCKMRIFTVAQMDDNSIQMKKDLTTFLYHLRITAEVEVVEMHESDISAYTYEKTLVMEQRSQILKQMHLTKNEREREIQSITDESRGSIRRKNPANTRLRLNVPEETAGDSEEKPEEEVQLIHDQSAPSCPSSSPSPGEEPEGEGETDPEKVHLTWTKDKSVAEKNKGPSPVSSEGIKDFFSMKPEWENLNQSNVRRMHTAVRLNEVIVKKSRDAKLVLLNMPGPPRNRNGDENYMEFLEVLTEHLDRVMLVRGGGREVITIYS
Sequence of Voltage-gated potassium channel subunit beta-2 (Rattus norvegicus) (P62483 whole entry, looked up): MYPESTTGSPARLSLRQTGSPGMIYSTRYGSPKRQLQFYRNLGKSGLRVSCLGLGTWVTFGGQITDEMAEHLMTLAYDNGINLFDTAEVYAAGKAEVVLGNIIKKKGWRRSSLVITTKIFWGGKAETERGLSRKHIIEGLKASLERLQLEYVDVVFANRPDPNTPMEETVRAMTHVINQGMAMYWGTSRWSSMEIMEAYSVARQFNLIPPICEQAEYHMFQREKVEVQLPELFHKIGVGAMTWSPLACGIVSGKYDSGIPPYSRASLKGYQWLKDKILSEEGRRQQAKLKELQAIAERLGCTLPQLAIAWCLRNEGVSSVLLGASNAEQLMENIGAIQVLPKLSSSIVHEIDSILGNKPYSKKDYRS
Sequence of Alpha-2C adrenergic receptor (Homo sapiens) (P18825 whole entry, looked up): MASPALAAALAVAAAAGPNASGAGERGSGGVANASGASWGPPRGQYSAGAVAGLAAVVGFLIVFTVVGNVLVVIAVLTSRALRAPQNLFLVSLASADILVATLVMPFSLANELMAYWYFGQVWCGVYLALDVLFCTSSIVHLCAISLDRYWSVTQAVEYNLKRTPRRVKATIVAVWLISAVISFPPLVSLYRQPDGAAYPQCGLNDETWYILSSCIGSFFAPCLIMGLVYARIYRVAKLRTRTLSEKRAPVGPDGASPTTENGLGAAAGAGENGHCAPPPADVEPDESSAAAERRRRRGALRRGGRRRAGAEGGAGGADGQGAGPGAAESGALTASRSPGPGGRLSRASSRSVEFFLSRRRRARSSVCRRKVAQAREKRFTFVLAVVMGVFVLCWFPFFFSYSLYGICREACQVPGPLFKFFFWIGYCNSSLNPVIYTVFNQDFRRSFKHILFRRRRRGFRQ
Sequence of Dual specificity protein phosphatase 6 (Homo sapiens) (Q16828 whole entry, looked up): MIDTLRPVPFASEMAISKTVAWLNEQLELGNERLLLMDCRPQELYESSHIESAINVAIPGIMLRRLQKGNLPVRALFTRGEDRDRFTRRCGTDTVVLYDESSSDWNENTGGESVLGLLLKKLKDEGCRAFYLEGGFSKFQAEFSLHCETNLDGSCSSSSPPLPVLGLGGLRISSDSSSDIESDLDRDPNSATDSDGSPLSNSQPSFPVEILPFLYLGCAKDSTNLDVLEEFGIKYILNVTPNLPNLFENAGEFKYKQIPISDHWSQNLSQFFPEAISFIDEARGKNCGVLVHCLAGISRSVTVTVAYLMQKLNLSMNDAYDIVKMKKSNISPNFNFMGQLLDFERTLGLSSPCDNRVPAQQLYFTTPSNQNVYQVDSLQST

For the compound `Cc1ccc(Nc2nnc(SCC(=O)c3cc4ccccc4o3)s2)cc1C`, in test [1], the normalised thallium flux (F/F0 slope) was 0.00887 (inactive). For the same compound, the normalized thallium flux in “PubChem AID 1714” was 0.00668 (inactive); in [2], 0.0195 (active). The thallium flux rate (normalised fluorescence) in test [3] is 0.00694 (inactive). The raw Tl+ flux slope (below DMSO = inhibition, above = activation) in test [4] was 0.00819 (active). Moreover, the thallium flux slope in test [5] was 0.00899 (inactive).
As for `Cc1ccc(-n2ncc3c(Nc4cccc(C(=O)O)c4)ncnc32)cc1`, the normalised thallium flux (F/F0 slope) in [1] was 0.00874 (inactive). Also, the normalized thallium flux in the test “PubChem AID 1714” was 0.00541 (inactive); in test [2] it was 0.0319 (inactive). Further, the raw Tl+ flux slope (below DMSO = inhibition, above = activation) in [4] was 0.0185 (inactive). For the same compound, the thallium flux slope in test [5] was 0.0099 (inactive).
Regarding `COc1cccc2sc(Nc3nc(C)c(C(C)=O)s3)nc12`, in test [1], the normalised thallium flux (F/F0 slope) is 0.00922 (inactive). Moreover, the normalized thallium flux is 0.0124 (active) in the test “PubChem AID 1714” and 0.0359 (inactive) in test [2]. Further, the raw Tl+ flux slope (below DMSO = inhibition, above = activation) in test [4] is 0.0215 (inactive). The thallium flux slope in test [5] was 0.0124 (inactive).
In general, inhibition refers to the relative decrease from the control value, in per cent. Regarding `COc1ccccc1-n1cnc2cc(NS(=O)(=O)c3ccccc3)ccc21`, in test [6], the cell count was 720. The inhibition in [6] is -12.5% (inactive); in test [8] it was -14.6% (inactive); in test [13], -18.8% (inactive); in [14] it was 98.4% (active). In test [7], the inhibition of aggregation is 1.2% (inactive). The nuclei count amounted to 90.2% in [7] and 108% in test [8]. The fluorescence slope in [9] was -0.46 (inactive). Also, in test [10], the NADPH fluorescence slope was -1.9e-05 (inactive). In [11], the slope is 0.00351 (inactive). Also, the outcome in test [12] was inactive. Besides, in test [1], the normalised thallium flux (F/F0 slope) was 0.00507 (inactive). Besides, the normalized thallium flux was 0.00527 (inactive) in “PubChem AID 1714” and 0.0252 (active) in test [2]. The thallium flux rate (normalised fluorescence) in [3] was 0.0068 (inactive). Also, the thallium flux slope in [5] is 0.00966 (inactive).
On to `O=C(CSc1ccc(-c2cccs2)nn1)Nc1ccccc1F`, for which the normalised thallium flux (F/F0 slope) in test [1] was 0.00973 (inactive). Moreover, the normalized thallium flux in the test “PubChem AID 1714” was 0.00689 (inactive). For the same compound, the thallium flux rate (normalised fluorescence) in test [3] is 0.00368 (inactive). Further, the raw Tl+ flux slope (below DMSO = inhibition, above = activation) in test [4] was 0.017 (active). For the same compound, the thallium flux slope in test [5] is 0.0107 (inactive).
As for `O=C(N/N=C/c1ccc(Br)o1)c1cncc(Br)c1`, the normalised thallium flux (F/F0 slope) in [1] is 0.0115 (active). Further, the normalized thallium flux in “PubChem AID 1714” is 0.0326 (active); in test [2], 0.0307 (inactive). For the same compound, in test [3], the thallium flux rate (normalised fluorescence) is 0.0124 (active). In addition, the thallium flux slope in test [5] is 0.0107 (active).
As to `O=c1c2ccccc2[nH]c(=S)n1CCN1CCC(=C(c2ccc(F)cc2)c2ccc(F)cc2)CC1`, in test [6], the cell count came to 603. Also, the inhibition in [6] is -12.2% (inactive); in [8], -105% (inactive); in test [16], -4.44% (inactive); in [17], -8.89% (inactive); in test [13] it was 8.28% (inactive); in test [14] it was 23.8% (inactive). Further, in test [7], the inhibition of aggregation was 12% (inactive). The nuclei count in test [7] was found to be 92.5%; in [8], 132%. For the same compound, the z-score in test [15] (measured here: cell density z-score) is -1.63; in [15] (measured here: nuclear c-Myc green intensity z-score), -0.997; in test [15] (measured here: nuclear pErk red intensity z-score, stronger effect = higher value) it was 0.771. For the same compound, the fluorescence slope in [9] was -0.452 (inactive). In [10], the NADPH fluorescence slope is -0.000101 (inactive). Also, the slope in test [11] is 0.00649 (inactive). Besides, the outcome in [12] was inactive. Besides, in test [1], the normalised thallium flux (F/F0 slope) is 0.00677 (inactive). For the same compound, the normalized thallium flux is 0.0111 (active) in the test “PubChem AID 1714” and 0.0294 (inactive) in [2]. Moreover, in test [3], the thallium flux rate (normalised fluorescence) is 0.00955 (active).
On to `Cc1c(C(=O)NC(=S)NCc2cccnc2)oc2ccccc12`, for which, in test [1], the normalised thallium flux (F/F0 slope) was 0.025 (active). Also, in “PubChem AID 1714”, the normalized thallium flux is 0.0479 (active). Further, the thallium flux rate (normalised fluorescence) in [3] is 0.028 (active). For the same compound, the raw Tl+ flux slope (below DMSO = inhibition, above = activation) in [4] was 0.0308 (active). The thallium flux slope in test [5] is 0.0284 (active).
